The text below walks through data of PubChem BioAssay AID836 (Columbia University Molecular Screening Center, 2007).

About 160 (0.18%) of roughly 91,000 compounds were called active. This is one part of a sample in which actives are shown more often than they occur. Values without a mark were called inactive.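 The calls were made as follows: active = inhibition above the batch mean plus 3 SD and confirmed as a hit by visual image inspection (cut at about 30% in these data, passing the limit was not always enough); inconclusive = above the inhibition threshold but rejected on visual inspection; inactive = the rest.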

Usually inhibition stands for the change of the read-out against control, counted positive when it falls.

The nature of this experiment: disruptors of actin filament network in HUVEC – imaging, phalloidin staining, high-content imaging, primary screen (AID 836). The conditions noted are these: HUVEC TNFa F-actin phalloidin imaging, at 2 µM, hits give high values.
Regarding `Cc1cccc(CSc2nnc(NC(=O)CSc3nnc(C)s3)s2)c1`, the inhibition was -21.1%.
The value for `CCCSc1nsc(N)n1` was 8.5%; that for `C=CCn1c(-c2ccc(Cl)cc2)ccc(C#N)c1=O` was -30.7%.
The value for `O=C(CNC(=O)c1cc2c(s1)CCC2)Nc1ccccc1Br` was 9.1%; that for `COc1ccc(CN(C(=O)CSc2nnc(-c3ccc(OC)c(OC)c3)o2)c2ccc(F)cc2)cc1` was 15.5%; that for `Cc1cccc(NC(=S)N2CCC(c3nc4ccccc4s3)CC2)c1` was -9.4%.
Consider `CCC1(C)Cc2c(sc3nc4n(c(=O)c23)CCCS4)CO1` (stereo unspecified), for which the inhibition is -10.6%.
To `Cc1ccc(-c2csc(N(Cc3ccco3)C(=O)c3cccs3)n2)cc1` belongs 5.4%.
For `Cc1c(Nc2cc(N3CCCC(C)C3)c3nonc3c2[N+](=O)[O-])c(=O)n(-c2ccccc2)n1C` (stereo unspecified), the inhibition is 3.1%.
In the case of `COc1ccccc1NC(=O)c1ccc2nc(N3C(=O)CCC3=O)sc2c1`, the inhibition is 19.2%.
To `COc1ccc(C(=O)c2c(C)oc3cc([N+](=O)[O-])c(O)c([N+](=O)[O-])c23)cc1` belongs 3.1%; to `COc1cccc(NC(=O)c2nn(C34CC5CC(CC(C5)C3)C4)cc2[N+](=O)[O-])c1`, 14%; to `O=C(Nc1ccc(Cl)cc1)OCc1cc(-c2ccccc2)on1`, -6.9%.
To `O=C(Nc1cccc2ncccc12)C(Cl)(Cl)Cl` belongs 17.1%.
Consider `O=C(NC1CCN(C(=S)NCc2ccco2)CC1)c1ccc(F)cc1`, for which the inhibition was 9.8%.
`O=C(c1ccccc1)c1cc(-c2ccccn2)c(N2CCOCC2)s1`: the inhibition was -8.8%.
Take `COc1ccc(C(=O)N2CCc3cc(OC)c(OC)cc3C2c2cccc([N+](=O)[O-])c2)cc1` (stereo unspecified): the inhibition is -0.9%.
Take `COc1ccc([N+](=O)[O-])cc1NC(=O)CCc1ccccc1`: the inhibition is 9.1%.
In the case of `CSCc1cc(N2CCOCC2)nc(SCc2ccc(Cl)cc2Cl)n1`, the inhibition is 3.4%.
Turning to `O=C(Nc1ccc(-n2ccnc2P(=O)(O)c2ccccc2)cc1)c1ccccc1Br`, the inhibition was -15.1%.
As for `CC(C)NC(=O)NC(=O)COC(=O)c1ccc(NC(=O)CC#N)cc1`, the inhibition was 2%.
The value for `O=C(CN1CCCCCC1)Nc1ccc(Br)cc1Br` was 12.8%.
For the molecule `N#C/C(=C(/O)Cc1cccc2ccccc12)c1nc2ccccc2s1`, the inhibition was 18.2%.
Consider `COc1cccc(NC(=O)C2c3cc(OC)c(OC)cc3C(=O)N(C)C2c2cccnc2)c1` (stereo unspecified), for which the inhibition is 29%.
To `O=C(CCCN1C(=O)c2cccc3cccc(c23)C1=O)N1CCN(Cc2ccc3c(c2)OCO3)CC1` belongs 21%.
The value for `CCOC(=O)CSc1nc2sc3c(c2c(=O)[nH]1)CC(C)(C)OC3` was 4.9%.
To `O=C1CCCC2=C1C(c1ccccc1)n1c(s/c(=C/c3cccc(F)c3)c1=O)=N2` (stereo unspecified) belongs 0.6%.
On to `Cc1ccccc1NC(=O)c1ccccc1NS(=O)(=O)c1cccc2cccnc12`, for which the inhibition is -7.4%.
To `C=CCNC(=S)NNc1ncnc2sc3c(c12)CC(C)(C)OC3` belongs -11.6%; to `CCOC(=O)c1nn(-c2cccc(C)c2)cc1C(=O)c1ccccc1`, 5.4%; to `Nc1c(-c2ccc(F)cc2)cnc2ncnn12`, 21.9%.
`Cn1sc(NC(=O)c2ccccc2)nc1=O`: the inhibition is -7.1%.
With `COc1ccccc1C(=O)NN1C(=O)C2C3C=CC(O3)C2C1=O` (stereo unspecified), the inhibition is -1%.
On to `O=C(O)COc1ccc(-c2nccc(-c3cccs3)n2)cc1`, for which the inhibition was 29.5%.
As to `FC(F)(F)c1cccc(-c2cc3ccccc3nc2N2CCCC2)c1`, the inhibition was -10%.
The value for `COC(=O)Nc1sc2nc(C)cc(C)c2c1-n1cccc1` was -0.5%; that for `NC(=O)COc1ccc(/C=N/NC(=O)C2CCCN2S(=O)(=O)c2ccc(Cl)cc2)cc1` (stereo unspecified) was -7.7%; that for `CC(C)c1ccc(NC(=O)CCN2C(=O)c3ccc([N+](=O)[O-])cc3C2=O)cc1` was -2%.
The value for `O=C1CN(c2nc(-c3ccccc3)c3cc(Br)ccc3n2)c2ccccc2N1` was -17.8%; that for `CCOC(=O)C1=C(CN2CCc3ccccc32)NC(=O)NC1c1cc(C)ccc1C` (stereo unspecified) was -13.1%; that for `CCC(C)n1c(-c2cc(OC)c(OC)c(OC)c2)nc2nc3ccccc3nc21` (stereo unspecified) was -3.2%.
In the case of `COCCCNC(NC(=O)c1ccc(C)cc1)C(Cl)(Cl)Cl` (stereo unspecified), the inhibition was -4.7%.
The value for `CC1=NN(C(=O)Cc2ccc(C)cc2)C(O)(c2cccnc2)C1` (stereo unspecified) was 5.3%.
As to `Cc1[nH]c2ccccc2c1C(=O)COC(=O)C(C)C`, the inhibition was -13%.
To `Cc1ccc(NC(=S)N/N=C2/CCCc3c(C)cc(C)cc32)cc1` belongs 13.9%; to `O=C(CSCc1c(Cl)cccc1Cl)NN1C(=O)c2ccccc2C1=O`, 11.9%.
Turning to `Cc1ccc(-c2nnc(-n3nnc4ccccc43)c3ccccc23)cc1`, the inhibition is -2%.
The value for `Cc1occc1C(=O)NNC(=S)NCC(C)C` was -20.3%; that for `c1ccc(C2CCC(N3CCC(N4CCCCC4)CC3)CC2)cc1` (stereo unspecified) was 26.6%.
To `COc1ccc(Nc2nc(-c3ccccc3)cs2)cc1` belongs 11.3%; to `COc1ccc(CCN(C(=O)COc2ccccc2)c2nc(-c3ccccc3)cs2)cc1OC`, -22.5%; to `CC(C(=O)Nc1ccc(F)c(F)c1F)N1CCCCCC1` (stereo unspecified), 9.4%.
As for `O=C(/C=C/c1ccccc1)N/C(=C/c1ccccc1)C(=O)Nc1ccccc1O`, the inhibition is -50.9%.
To `N#C/C(=C(/O)COc1cccc2ccccc12)c1nc2ccccc2[nH]1` belongs -7.4%; to `COc1cc(/C=N\NC(=O)C2C(=O)NCC2c2ccccc2)cc(OC)c1O` (stereo unspecified), 2%.
For the molecule `Cc1nn(Cc2ccccc2Cl)c(C)c1NC(=O)Cn1nc([N+](=O)[O-])c(Cl)c1C`, the inhibition is -13.3%.
Consider `COc1ccccc1NC(=O)[C@H](COCc1ccccc1)NC(=O)OC(C)(C)C`, for which the inhibition was -9.9%.
The value for `Cc1cccc(N(CC(=O)Nc2ccc(-c3nc4ccc(C)cc4s3)cc2)S(C)(=O)=O)c1` was 29.8%; that for `Cc1cc(=O)oc2cc(OC(C)C(=O)Nc3ccc(N4CCOCC4)cc3)ccc12` (stereo unspecified) was 0.5%; that for `Cc1ccc(SCC(=O)NC(=O)NCc2ccco2)c(C)c1` was 1.6%.
The value for `COCCN1C(=O)c2oc3c(C)cc(C)cc3c(=O)c2C1c1cccc(O)c1` (stereo unspecified) was 53.6% (active).
